Results filed as inconclusive are left out. The source made the active and inactive calls. Rule for the calls, unless noted: active = hit-call score of the fitted dose curve at least 0.9, where 1 is the maximum; inconclusive = response in the unintended direction; inactive = score below 0.9.
Tests used:
[1] = ATG_TGFb_CIS: Attagene CIS-FACTORIAL HepG2 Assay for human Transforming Growth Factor (TGF) (AID 2282967; active = hit-call score of the fitted dose curve at least 0.9, where 1 is the maximum; inactive = score below 0.9); details: HepG2 Attagene CIS TGFb reporter, mRNA transcription; actives raise or lower the signal
In short: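 Transcript-level reporter readout: HepG2 transfectants, 24 h exposure, RNA to cDNA, reporter-specific PCR, fluorescent primer extension, capillary sizing against ROX standards. Gain- or loss-of-signal relative to DMSO.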

[2] = molecular target: Nuclear receptor subfamily 1 group I member 3 (Homo sapiens) (UniProt Q14994); test: ATG_CAR_TRANS: Attagene TRANS-FACTORIAL HepG2 Assay for human Constitutive Androstane Receptor (CAR) (AID 2282969); details: HepG2 Attagene TRANS-FACTORIAL CAR reporter;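 note: activators raise reporter mRNA above DMSO so AC50 marks induction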
In short: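 HepG2 cells transiently transfected with GAL4-UAS reporter units; TRANS format reads activity of exogenous chimeric NR-Gal4 protein. After 24 h dosing, reporter mRNA quantified by RT-PCR, 6-FAM labelling and capillary electrophoresis; gain of signal fitted against DMSO.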

[3] = molecular target: X-box-binding protein 1 (Homo sapiens) (UniProt P17861); test: ATG_Xbp1_CIS: Attagene CIS-FACTORIAL HepG2 Assay for human X-box Binding Protein 1 (XBP1) (AID 2282972; active = hit-call score of the fitted dose curve at least 0.9, where 1 is the maximum; inactive = score below 0.9); details: HepG2 XBP1 cis-element reporter, Attagene multiplex; actives raise or lower the signal
In short: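 HepG2, transient MRTU transfection (cis-promoter driven), 24 h compound exposure. Total RNA → oligo(dT) RT → PCR → 6-FAM labeling → HpaI cut → CE. Bidirectional fit vs DMSO.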

[4] = ATG_M_19_TRANS: Attagene TRANS-FACTORIAL HepG2 Assay for M19 Transcription Factor (Internal Marker) (AID 2282974); details: HepG2 Attagene TRANS-FACTORIAL M19 internal marker reporter
In short: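 HepG2 transiently transfected with GAL4-UAS multiplex reporter constructs, exposed 24 h; reporter RNA quantified by RT-PCR, 6-FAM labeling, HpaI digestion and capillary electrophoresis; internal background marker fitted upward versus DMSO.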

[5] = ATG_GAL4_TRANS: Attagene TRANS-FACTORIAL HepG2 Assay for GAL4 (Internal Marker) (AID 2282976); details: HepG2 Attagene TRANS GAL4 internal marker reporter
In short: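 Liver HepG2 line bearing multiplexed GAL4-UAS reporter constructs; 24 h chemical treatment. Transcripts were quantified as fluorescent fragments on capillary electrophoresis after RT-PCR and HpaI cut, with activity fitted upward from DMSO.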

[6] = molecular target: Hepatocyte nuclear factor 4-alpha (Homo sapiens) (UniProt P41235); test: ATG_HNF4a_TRANS: Attagene TRANS-FACTORIAL HepG2 Assay for human Hepatocyte Nuclear Factor 4 alpha (HNF4a) (AID 2282982); details: HepG2 HNF4a transactivation reporter, mRNA readout
In short: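 HepG2 cells transiently transfected with HNF4a-Gal4 chimera and GAL4-UAS reporter units, dosed for 24 h. Reporter mRNA measured by RT-PCR, fluorescent primer extension and capillary electrophoresis; gain-of-signal fitted relative to DMSO.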

[7] = ATG_M_06_TRANS: Attagene TRANS-FACTORIAL HepG2 Assay for M06 Transcription Factor (Internal Marker) (AID 2282983); details: HepG2 Attagene TRANS M06 internal marker reporter;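 note: reporter transcript level by RT-PCR then capillary electrophoresis fluorescence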
In short: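 Internal-marker background readout from a multiplexed TRANS reporter system in HepG2; 24 h dosing; mRNA induction quantified by RT-PCR plus capillary electrophoresis fluorescence; DMSO as negative control and baseline.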

[8] = molecular target: Transcriptional activator Myb (Homo sapiens) (UniProt P10242); test: ATG_Myb_CIS: Attagene CIS-FACTORIAL HepG2 Assay for human Myeloblastosis (Myb) Proto-Oncogene Transcription Factor (AID 2282986; active = hit-call score of the fitted dose curve at least 0.9, where 1 is the maximum; inactive = score below 0.9); details: HepG2 Attagene CIS-FACTORIAL Myb reporter transcription; actives raise or lower the signal
In short: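 Transiently transfected HepG2 cells carrying a multiplexed cis-promoter reporter set report endogenous Myb activity after 24 h compound exposure. Reporter mRNA is read by RT-PCR with capillary electrophoresis of fluorescent products, fitted bidirectionally against DMSO.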

[9] = ATG_NFI_CIS: Attagene CIS-FACTORIAL HepG2 Assay for human Nuclear Factor I (NFI) (AID 2282989; active = hit-call score of the fitted dose curve at least 0.9, where 1 is the maximum; inactive = score below 0.9); details: HepG2 cis-regulatory reporter, NFI response element transcription; actives raise or lower the signal
In short: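 After transient transfection of HepG2 with cis-promoter reporter constructs and 24 h dosing, RNA is reverse-transcribed, amplified, 6-FAM end-labelled and HpaI-digested before capillary analysis. Bidirectional curve fitting against DMSO.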

[10] = molecular target: Estrogen-related receptor gamma (Homo sapiens) (UniProt P62508); test: ATG_ERRg_TRANS: Attagene TRANS-FACTORIAL HepG2 Assay for human Estrogen-Related Receptor gamma (ERRg) (AID 2282977); details: HepG2 Attagene TRANS reporter, ERRg transactivation;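 note: hits increase reporter signal over DMSO so potencies reflect activators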
In short: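 Transfect HepG2 with multiple GAL4-UAS reporter transcription units; dose chemicals 24 h; isolate RNA, reverse-transcribe with oligo(dT), PCR-amplify, label with 6-FAM, digest with HpaI; size fragments by capillary electrophoresis. DMSO serves as negative control.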

[11] = molecular target: Nuclear receptor subfamily 4 group A member 2 (Homo sapiens) (UniProt P43354); test: ATG_NURR1_TRANS: Attagene TRANS-FACTORIAL HepG2 Assay for human Nuclear Receptor Related Protein 1 (NURR1) (AID 2282985); details: HepG2 Attagene TRANS reporter, mRNA readout
In short: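 HepG2 cells transiently transfected with NURR1-Gal4 chimera and GAL4-UAS reporter units; after 24 hr compound exposure, reporter mRNA quantified by RT-PCR and capillary electrophoresis; gain of signal fitted against DMSO.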

[12] = molecular target: Bile acid receptor (Homo sapiens) (UniProt Q96RI1); test: ATG_FXR_TRANS: Attagene TRANS-FACTORIAL HepG2 Assay for Farnesoid X Receptor (FXR) (AID 2282979); details: HepG2 Attagene TRANS FXR-GAL4 reporter transcription;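 note: hits raise reporter mRNA above DMSO so AC50 marks FXR activation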
In short: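 After 24 h chemical treatment of transfected HepG2 cells, GAL4-UAS reporter transcripts driven by an exogenous FXR-GAL4 fusion were measured by RT-PCR and capillary electrophoresis. Increases over DMSO were fitted.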

[13] = molecular target: Oxysterols receptor LXR-alpha (Homo sapiens) (UniProt Q13133); test: ATG_LXRa_TRANS: Attagene TRANS-FACTORIAL HepG2 Assay for human Liver X Receptor alpha (LXRa) (AID 2282980); details: HepG2 Attagene TRANS reporter, LXRa transactivation
In short: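 In this multiplexed TRANS system, compounds act on HepG2 cells carrying GAL4-UAS reporter units and a receptor-GAL4 fusion for 24 h. Induced reporter RNA is amplified, fluorescently labelled and sized by capillary electrophoresis, with DMSO as baseline.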

[14] = molecular target: Oxysterols receptor LXR-beta (Homo sapiens) (UniProt P55055); test: ATG_LXRb_TRANS: Attagene TRANS-FACTORIAL HepG2 Assay for human Liver X Receptor beta (LXRb) (AID 2282981); details: HepG2 Attagene TRANS GAL4-LXRb reporter, mRNA
In short: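 HepG2 cells transiently transfected with GAL4-UAS reporter units for chimeric NR-Gal4 proteins, dosed for 24 h. Reporter transcripts measured by RT-PCR and capillary electrophoresis; gain-of-signal fitting relative to DMSO.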

[15] = molecular target: Nuclear respiratory factor 1 (Homo sapiens) (UniProt Q16656); test: ATG_NRF1_CIS: Attagene CIS-FACTORIAL HepG2 Assay for human Nuclear Respiratory Factor 1 (NRF1) Orphan Gene (AID 2282987; active = hit-call score of the fitted dose curve at least 0.9, where 1 is the maximum; inactive = score below 0.9); details: HepG2 NRF1 cis-element reporter, Attagene multiplex; actives raise or lower the signal
In short: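 HepG2 cells transiently transfected with multiple cis-regulated reporter units, exposed 24 h. Reporter mRNAs measured by RT-PCR, fluorescent labelling, HpaI digestion and capillary electrophoresis; bidirectional fitting against DMSO.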

[16] = molecular target: Glucocorticoid receptor (Homo sapiens) (UniProt P04150); test: ATG_GR_TRANS: Attagene TRANS-FACTORIAL HepG2 Assay for human Glucocorticoid Receptor (GR) (AID 2282978); details: HepG2 Attagene TRANS GR reporter, mRNA transcription;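 note: activators score as hits since higher reporter transcript over DMSO is fitted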
In short: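 HepG2 cells transiently transfected with GAL4-UAS reporter units and exogenous GR-Gal4 chimera, dosed 24 h. Reporter mRNA by RT-PCR, FAM labeling, HpaI digest and capillary electrophoresis; gain-of-signal fit versus DMSO.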

[17] = molecular target: Estrogen receptor (Homo sapiens) (UniProt P03372); test: ATG_ERa_TRANS: Attagene TRANS-FACTORIAL HepG2 Assay for human Estrogen Receptor alpha (ERa) (AID 2282970); details: HepG2 Attagene TRANS ERa GAL4 reporter, mRNA
In short: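 Multiplexed cell-based reporter format in HepG2: chimeric ERa-Gal4 protein drives GAL4-UAS reporter transcription. Fluorescent reporter mRNA quantified by capillary electrophoresis 24 hours after dosing; endpoint fitted as signal gain against DMSO.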

[18] = molecular target: Steroid hormone receptor ERR1 (Homo sapiens) (UniProt P11474); test: ATG_ERRa_TRANS: Attagene TRANS-FACTORIAL HepG2 Assay for human Estrogen-Related Receptor alpha (ERRa) (AID 2282971); details: HepG2 Attagene TRANS reporter, ERRa transactivation
In short: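 Signal gain relative to DMSO for an ERRa-Gal4 chimeric receptor, read as reporter mRNA by RT-PCR/capillary electrophoresis. Human HepG2 liver cells, transient multiplex reporter transfection, 24 h chemical exposure.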

Measured: AC50

Sequence of Glucocorticoid receptor (Homo sapiens) (P04150 whole entry, looked up, the tested form may be a part): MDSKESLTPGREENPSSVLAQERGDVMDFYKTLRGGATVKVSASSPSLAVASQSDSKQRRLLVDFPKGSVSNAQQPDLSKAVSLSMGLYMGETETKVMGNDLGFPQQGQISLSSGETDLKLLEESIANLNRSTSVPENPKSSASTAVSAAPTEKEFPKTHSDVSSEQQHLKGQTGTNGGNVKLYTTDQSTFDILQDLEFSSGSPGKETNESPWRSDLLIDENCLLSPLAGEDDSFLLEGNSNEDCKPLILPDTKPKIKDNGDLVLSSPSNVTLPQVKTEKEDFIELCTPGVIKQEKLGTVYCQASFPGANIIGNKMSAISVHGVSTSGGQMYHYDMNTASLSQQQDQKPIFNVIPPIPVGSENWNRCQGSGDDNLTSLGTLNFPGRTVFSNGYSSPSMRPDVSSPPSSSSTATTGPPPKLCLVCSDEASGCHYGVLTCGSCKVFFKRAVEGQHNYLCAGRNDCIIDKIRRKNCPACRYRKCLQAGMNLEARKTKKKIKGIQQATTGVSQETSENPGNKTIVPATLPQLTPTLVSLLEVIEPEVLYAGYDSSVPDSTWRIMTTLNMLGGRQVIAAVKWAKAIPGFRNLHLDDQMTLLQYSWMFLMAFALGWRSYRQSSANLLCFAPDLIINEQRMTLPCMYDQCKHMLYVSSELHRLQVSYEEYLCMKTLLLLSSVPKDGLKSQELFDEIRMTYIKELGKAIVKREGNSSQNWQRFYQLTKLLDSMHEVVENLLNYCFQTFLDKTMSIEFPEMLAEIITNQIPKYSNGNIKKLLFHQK
Sequence of Nuclear respiratory factor 1 (Homo sapiens) (Q16656 whole entry, looked up): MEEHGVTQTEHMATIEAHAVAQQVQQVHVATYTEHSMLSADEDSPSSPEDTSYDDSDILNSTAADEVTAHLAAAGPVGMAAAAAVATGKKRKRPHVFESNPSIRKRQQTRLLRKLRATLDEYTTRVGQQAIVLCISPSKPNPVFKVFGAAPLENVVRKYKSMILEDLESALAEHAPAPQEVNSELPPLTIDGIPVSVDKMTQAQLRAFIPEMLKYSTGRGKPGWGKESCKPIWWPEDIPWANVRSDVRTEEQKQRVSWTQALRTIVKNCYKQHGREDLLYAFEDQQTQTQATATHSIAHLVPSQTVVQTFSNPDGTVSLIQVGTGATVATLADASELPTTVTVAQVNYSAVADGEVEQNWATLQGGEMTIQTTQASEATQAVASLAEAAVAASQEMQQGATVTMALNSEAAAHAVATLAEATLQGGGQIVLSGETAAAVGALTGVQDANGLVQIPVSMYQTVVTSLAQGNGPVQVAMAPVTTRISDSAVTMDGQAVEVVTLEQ
Sequence of Hepatocyte nuclear factor 4-alpha (Homo sapiens) (P41235 whole entry, looked up, the tested form may be a part): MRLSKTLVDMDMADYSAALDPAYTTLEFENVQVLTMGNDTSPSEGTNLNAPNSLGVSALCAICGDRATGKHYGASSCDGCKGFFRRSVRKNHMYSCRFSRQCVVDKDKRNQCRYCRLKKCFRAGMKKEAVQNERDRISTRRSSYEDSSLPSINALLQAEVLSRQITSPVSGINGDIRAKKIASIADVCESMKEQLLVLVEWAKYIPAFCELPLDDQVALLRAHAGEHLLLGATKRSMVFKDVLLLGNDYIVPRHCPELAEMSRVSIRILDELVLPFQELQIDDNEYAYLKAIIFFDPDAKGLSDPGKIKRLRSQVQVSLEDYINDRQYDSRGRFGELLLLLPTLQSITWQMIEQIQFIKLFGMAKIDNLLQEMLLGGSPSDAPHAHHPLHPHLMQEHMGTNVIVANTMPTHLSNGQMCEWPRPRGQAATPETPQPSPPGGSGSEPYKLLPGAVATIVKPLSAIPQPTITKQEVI
Sequence of Oxysterols receptor LXR-alpha (Homo sapiens) (Q13133 whole entry, looked up, the tested form may be a part): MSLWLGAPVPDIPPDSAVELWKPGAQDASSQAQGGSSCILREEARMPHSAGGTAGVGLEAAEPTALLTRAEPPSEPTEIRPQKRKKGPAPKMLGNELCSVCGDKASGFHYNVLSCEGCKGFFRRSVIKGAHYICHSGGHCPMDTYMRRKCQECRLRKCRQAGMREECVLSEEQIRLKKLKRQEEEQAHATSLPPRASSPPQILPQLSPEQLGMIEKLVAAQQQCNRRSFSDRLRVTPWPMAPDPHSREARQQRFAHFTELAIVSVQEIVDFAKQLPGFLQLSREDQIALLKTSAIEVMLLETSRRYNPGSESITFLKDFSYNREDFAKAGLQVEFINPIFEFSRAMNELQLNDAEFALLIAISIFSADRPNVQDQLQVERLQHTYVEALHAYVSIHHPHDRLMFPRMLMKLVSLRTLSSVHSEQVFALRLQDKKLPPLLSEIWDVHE
Sequence of Nuclear receptor subfamily 4 group A member 2 (Homo sapiens) (P43354 whole entry, looked up, the tested form may be a part): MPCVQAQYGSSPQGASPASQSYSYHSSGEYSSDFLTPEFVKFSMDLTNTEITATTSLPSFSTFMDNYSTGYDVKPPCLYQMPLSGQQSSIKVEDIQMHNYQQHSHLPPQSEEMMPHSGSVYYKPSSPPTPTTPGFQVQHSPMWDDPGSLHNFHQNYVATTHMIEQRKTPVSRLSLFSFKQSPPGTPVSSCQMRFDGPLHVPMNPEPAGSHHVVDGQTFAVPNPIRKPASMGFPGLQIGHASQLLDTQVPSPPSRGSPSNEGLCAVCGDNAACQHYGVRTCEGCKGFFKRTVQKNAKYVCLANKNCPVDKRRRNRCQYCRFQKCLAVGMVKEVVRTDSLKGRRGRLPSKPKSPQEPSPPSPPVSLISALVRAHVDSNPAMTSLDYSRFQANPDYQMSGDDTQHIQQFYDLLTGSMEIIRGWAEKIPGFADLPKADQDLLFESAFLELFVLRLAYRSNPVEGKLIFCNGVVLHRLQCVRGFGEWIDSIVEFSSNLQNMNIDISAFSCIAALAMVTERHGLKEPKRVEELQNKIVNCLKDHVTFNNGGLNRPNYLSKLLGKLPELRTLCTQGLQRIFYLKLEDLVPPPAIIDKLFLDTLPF
Sequence of Nuclear receptor subfamily 1 group I member 3 (Homo sapiens) (Q14994 whole entry, looked up, the tested form may be a part): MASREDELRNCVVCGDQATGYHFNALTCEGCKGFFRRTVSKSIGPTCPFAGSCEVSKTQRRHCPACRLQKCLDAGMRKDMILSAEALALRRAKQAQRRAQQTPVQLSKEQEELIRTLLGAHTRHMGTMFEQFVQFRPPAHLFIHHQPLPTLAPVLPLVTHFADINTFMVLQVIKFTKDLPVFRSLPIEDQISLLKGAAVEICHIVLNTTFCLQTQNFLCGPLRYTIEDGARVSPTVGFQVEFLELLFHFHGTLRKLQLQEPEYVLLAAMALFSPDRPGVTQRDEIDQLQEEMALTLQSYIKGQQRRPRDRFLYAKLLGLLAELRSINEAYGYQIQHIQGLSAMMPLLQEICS
Sequence of Transcriptional activator Myb (Homo sapiens) (P10242 whole entry, looked up): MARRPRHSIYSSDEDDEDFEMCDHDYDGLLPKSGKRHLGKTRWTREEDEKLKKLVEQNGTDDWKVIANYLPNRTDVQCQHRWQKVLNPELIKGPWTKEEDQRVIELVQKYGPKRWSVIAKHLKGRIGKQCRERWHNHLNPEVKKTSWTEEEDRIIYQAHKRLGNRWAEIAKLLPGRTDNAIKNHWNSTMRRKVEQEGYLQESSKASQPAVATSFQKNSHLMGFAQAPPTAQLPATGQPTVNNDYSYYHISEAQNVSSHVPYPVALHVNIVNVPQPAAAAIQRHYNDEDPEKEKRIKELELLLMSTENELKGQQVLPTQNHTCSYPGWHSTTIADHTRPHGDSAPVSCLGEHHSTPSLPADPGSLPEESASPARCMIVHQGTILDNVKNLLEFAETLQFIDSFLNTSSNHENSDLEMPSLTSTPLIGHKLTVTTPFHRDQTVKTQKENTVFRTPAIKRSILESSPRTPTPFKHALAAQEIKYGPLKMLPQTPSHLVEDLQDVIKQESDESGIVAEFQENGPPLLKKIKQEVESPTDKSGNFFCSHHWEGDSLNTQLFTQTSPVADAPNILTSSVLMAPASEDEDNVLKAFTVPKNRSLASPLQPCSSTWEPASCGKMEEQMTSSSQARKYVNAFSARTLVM
Sequence of Estrogen receptor (Homo sapiens) (P03372 whole entry, looked up, the tested form may be a part): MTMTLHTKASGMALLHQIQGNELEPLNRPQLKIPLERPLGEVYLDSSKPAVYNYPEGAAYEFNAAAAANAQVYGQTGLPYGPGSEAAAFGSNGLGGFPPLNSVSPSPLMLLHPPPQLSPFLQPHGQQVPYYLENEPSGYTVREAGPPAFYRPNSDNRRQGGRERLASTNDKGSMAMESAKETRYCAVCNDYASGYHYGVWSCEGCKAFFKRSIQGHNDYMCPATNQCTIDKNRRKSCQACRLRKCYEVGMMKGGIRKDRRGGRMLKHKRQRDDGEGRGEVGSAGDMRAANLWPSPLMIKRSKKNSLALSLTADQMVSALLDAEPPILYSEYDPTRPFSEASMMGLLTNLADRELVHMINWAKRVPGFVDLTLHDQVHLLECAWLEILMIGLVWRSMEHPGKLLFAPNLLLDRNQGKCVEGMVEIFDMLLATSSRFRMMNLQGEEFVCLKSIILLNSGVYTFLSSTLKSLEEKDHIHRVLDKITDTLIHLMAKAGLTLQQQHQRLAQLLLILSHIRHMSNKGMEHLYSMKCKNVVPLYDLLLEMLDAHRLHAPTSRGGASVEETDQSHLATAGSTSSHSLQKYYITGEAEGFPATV
Sequence of Oxysterols receptor LXR-beta (Homo sapiens) (P55055 whole entry, looked up, the tested form may be a part): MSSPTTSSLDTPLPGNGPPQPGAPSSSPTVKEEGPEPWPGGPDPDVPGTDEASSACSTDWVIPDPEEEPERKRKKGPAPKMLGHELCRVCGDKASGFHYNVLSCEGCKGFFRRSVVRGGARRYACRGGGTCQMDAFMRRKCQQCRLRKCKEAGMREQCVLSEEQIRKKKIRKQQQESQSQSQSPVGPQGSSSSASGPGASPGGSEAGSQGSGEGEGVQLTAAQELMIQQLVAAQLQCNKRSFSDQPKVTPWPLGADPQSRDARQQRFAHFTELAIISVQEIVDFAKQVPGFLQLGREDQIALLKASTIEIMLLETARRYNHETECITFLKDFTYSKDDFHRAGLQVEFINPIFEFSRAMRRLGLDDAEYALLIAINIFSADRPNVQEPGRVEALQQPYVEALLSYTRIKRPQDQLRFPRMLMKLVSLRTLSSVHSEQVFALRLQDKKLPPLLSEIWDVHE

C/C=C/C=C/C(=O)O
inactive: [1] | [2] | [3] | [4] | [5] | [6] | [7] | [8] | [9]

CC(C)(C)c1ccccc1
inactive: [1] | [2] | [3] | [10] | [7] | [11] | [8] | [9]

c1ccc2occc2c1
inactive: [1] | [2] | [3] | [10] | [12] | [13] | [14] | [7] | [11] | [8] | [15] | [9]

C#CC(O)C(CC)CCCC (stereo not drawn)
inactive: [1] | [2] | [3] | [4] | [16] | [13] | [11] | [8] | [9]

CS(=O)(=O)c1ccc([C@@H](C[C@H]2CCC(=O)C2)C(=O)Nc2cnccn2)cc1Cl
inactive: [1] | [17] | [3] | [4] | [16] | [13] | [14] | [6] | [7] | [11] | [8] | [9]

CC(C)(O)c1ccc(CNC(=O)c2cccnc2Oc2ccc(F)cc2)cc1
inactive: [1] | [2] | [18] | [3] | [4] | [5] | [16] | [13] | [14] | [8] | [9]

O=C(O)c1[nH]n(-c2ccc(S(=O)(=O)O)cc2)c(=O)c1N=Nc1ccc(S(=O)(=O)O)cc1
inactive: [1] | [17] | [3] | [5] | [7] | [8] | [9]

C=CCCCCCCCCCCCC
inactive: [1] | [2] | [3] | [4] | [16] | [14] | [6] | [11] | [8] | [15] | [9]

CSc1ccc(Oc2ccc(S(N)(=O)=O)cc2CN(C)C)cc1C
inactive: [1] | [2] | [17] | [3] | [4] | [5] | [12] | [13] | [14] | [11] | [8] | [15] | [9]

CC(C)OC(=O)C(C)(C)Oc1ccc(C(=O)c2ccc(Cl)cc2)cc1
inactive: [1] | [5] | [16] | [6] | [7] | [8] | [9]
active: [17] 27.1 µM | [3] 54.4 µM | [12] 26.8 µM | [11] 26.9 µM

— PubChem BioAssay (EPA / NIEHS)
